# According to PubChem BioAssay (NCATS):
# Inconclusive results are not listed. A call without a number means that no potency is given here. Active and inactive are the calls of the source. Calls come from the whole dose curve; as a rule, active = well fitted inhibition curve with a large enough effect; inconclusive = small, poorly fitted or top-dose-only effect, or effect the other way; inactive = flat fitted curve, though single readings scatter.
# Target: ATP-dependent 6-phosphofructokinase (Trypanosoma brucei brucei) (UniProt O15648)
# Sequence (O15648 whole entry, looked up): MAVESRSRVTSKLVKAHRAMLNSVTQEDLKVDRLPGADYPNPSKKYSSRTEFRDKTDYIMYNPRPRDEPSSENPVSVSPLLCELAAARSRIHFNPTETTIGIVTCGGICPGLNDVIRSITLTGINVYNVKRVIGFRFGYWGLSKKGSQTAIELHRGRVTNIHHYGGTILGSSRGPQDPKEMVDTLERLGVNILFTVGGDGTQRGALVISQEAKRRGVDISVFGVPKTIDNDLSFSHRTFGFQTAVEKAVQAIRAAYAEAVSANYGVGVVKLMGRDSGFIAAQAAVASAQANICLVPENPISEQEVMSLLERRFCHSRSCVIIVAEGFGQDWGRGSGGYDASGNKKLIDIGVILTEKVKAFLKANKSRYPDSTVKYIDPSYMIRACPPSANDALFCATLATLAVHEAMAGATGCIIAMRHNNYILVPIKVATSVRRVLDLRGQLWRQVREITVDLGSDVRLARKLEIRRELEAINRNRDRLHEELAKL
# Test: qHTS Validation Assay to Find Inhibitors of T. brucei phosphofructokinase (AID 485368)
# Settings: T. brucei PFK enzyme assay, qHTS 7-point titration; series mostly up to 57.5 µM
# Excerpt: NIH Molecular Libraries Probe Production Network [MLPCN]
# NIH Chemical Genomics Center [NCGC]
# PI Name: Malcolm Walkinshaw, University of Edinburgh
# Various species of the protozoan family Trypanosomatidae are responsible for a range of serious human diseases in tropical and subtropical areas of the world. […] Many of the disorders caused by trypanosomatids are fatal if left untreated, but most currently used drugs are inefficient and toxic.
# Oxidative metabolism involving the mitochondrial tricarboxylic acid cycle and oxidative phosphorylation are repressed in these parasites, and recent RNA interference (RNAi) experiments have shown that even partial depletion of certain individual glycolytic enzymes can lead to the death of cultured parasites. One such glycolytic enzyme, phosphofructokinase (PFK), catalyzes the formation of fructose-1,6-bisphosphate (F1,6BP) and ADP from fructose-6-phosphate (F6P) and ATP, and in many metabolic circumstances makes an important contribution to the control of flux through the glycolytic pathway. As a specific glycolytic target, PFK is particularly attractive as it catalyzes the first irreversible step in glycolysis, and structural and kinetic studies have shown very substantial and essential differences from corresponding host enzymes, allowing for the discovery of parasite-selective inhibitors.
# The goal of this screen is to find small-molecule inhibitors of T. brucei PFK using a biochemical assay that measures PFK activity as a function of ADP production. A luminescence-based assay for T. brucei PFK activity has been developed which uses luciferase to detect production of ADP. Traditional luciferase-based nucleotide detection reagents rely on ATP production as a direct substrate for the luciferase reaction; however, PFK catalyzes the transfer of a phosphate from ATP to F6P, resulting in the net depletion of ATP. To directly measure the ADP product of the PFK reaction, we used the ADP-Glo detection kit (Promega), which utilizes two separate reactions to 1) deplete all remaining uncatalyzed ATP and 2) convert all remaining ADP to ATP, which is then detected through a traditional luciferase-coupled reaction. Compounds were screened as a concentration-titration series that ranged from 57 uM to 0.7 nM.
# NCGC Assay Protocol Summary:
# Substrate buffer was dispensed into white, solid 1536-well plates at 3uL/well in 0.1M triethanolamine (TEA) buffer, pH 8.0, containing final concentrations of 5 mM MgCl2, 0.01% Tween20, 0.5 mM fructose-6-phosphate (F6P) and 0.1mM ATP. Then, 23 nL of compounds or DMSO were delivered to each well using a pin tool. One uL T. brucei PFK (0.1M TEA, 0.01% Tween20, 0.1% bovine serum albumin (BSA) and 1.25nM PFK, final concentrations) was then dispensed, and plates were incubated at room temperature for 45 min. The luminescent detection reagent, ADP-Glo (Promega), was then added in two steps: the first reagent, ADP-Glo (which converts remaining uncatalyzed ATP), was added at 2.5uL/well and incubated for ten minutes at room temperature, and the second component, Kinase Detection reagent (which converts ADP to ATP as a substrate for luciferase-based luminescence), was added immediately after at 5uL/well, followed by one final ten minute room temperature incubation. The plates were measured on a ViewLux plate reader for luminescent signal using a clear filter with a one second exposure. The %Activity was determined from the corrected luminescence values. As no specific T. brucei PFK inhibitors have been identified in the literature, 1x (1.25nM) and 0x PFK enzyme controls (untreated) were included to normalize %Activity of identified inhibitors; 0x enzyme values corresponded to 100%Activity (full inhibition), while 1x PFK enzyme values were used to normalize 0%Activity (no inhibition).
# Concentration-response curves were fitted to the signals arising from the resulting luminescence. […]
# Potency is the fitted concentration of half-maximal effect.
row,SMILES,Potency
1,CN(C(=O)Cc1ccc(Cl)c(Cl)c1)C(CN1CCCC1)c1cccc(OCC(=O)O)c1 (stereo not given),inactive
2,CN1C2CCC1CC(OC(c1ccccc1)c1ccccc1N)C2 (stereo not given),inactive
3,N[C@@H](CCl)C(=O)O,inactive
4,CC(C)(C)c1o[nH]c(=O)c1CC(N)C(=O)O (stereo not given),inactive
5,CC1(C(=O)O)C2CCC(O2)C1(C)C(=O)O (stereo not given),inactive
6,C[N+](C)(C)CCOC(=O)CBr,inactive
7,CCN(CCCl)Cc1ccccc1Br,inactive
8,N=C(N)c1ccc(CS(=O)(=O)F)cc1,inactive
9,CCCN(CCC)[C@H]1CCc2c(F)ccc(O)c2C1,inactive
10,CCNC(=O)[C@H]1O[C@@H](n2cnc3c(N)ncnc32)[C@H](O)[C@@H]1O,inactive
11,CCN1C[C@@]2(COC)C3[C@@H](OC)C4[C@@H]1C3([C@@H]1C[C@]3(O)[C@H](OC(=O)c5ccccc5)[C@@H]1[C@]4(OC(C)=O)[C@@H](O)[C@@H]3OC)[C@H](OC)C[C@H]2O,inactive
12,Oc1ccc2c3c1O[C@H]1c4oc5ccccc5c4C[C@@]4(O)C(C2)N(CC2CC2)CCC314 (stereo not given in full),inactive
13,Ic1ccccc1CNC1C2CCN(CC2)C1C(c1ccccc1)c1ccccc1 (stereo not given),inactive
14,NC(=O)c1ccc(OCC(O)CN2CC=C(c3ccc(F)cc3)CC2)cc1 (stereo not given),inactive
15,C[Se]C[C@H](N)C(=O)O,inactive
16,Oc1ccc2c3c1O[C@H]1c4[nH]c5ccccc5c4C[C@@]4(O)C(C2)N(CC2CC2)CCC314 (stereo not given in full),inactive
17,COc1ccc2c(c1)/C(=C/c1cnc[nH]1)C(=O)N2,inactive
18,CC(=O)NBr,inactive
19,COc1cc(CC(C)N)c(OC)cc1I (stereo not given),inactive
20,CCCCCCC(C)(C)c1ccc([C@@H]2C[C@H](O)CC[C@H]2CCCO)c(O)c1,inactive

row,SMILES,Potency
1,Cc1o[nH]c(=O)c1CC(N)C(=O)O (stereo not given),inactive
2,CC(Cc1ccc(OCC(=O)O)cc1)NCC(O)c1cccc(Cl)c1 (stereo not given),inactive
3,COc1ccc2[nH]c3c(c2c1)CCNC3,inactive
4,CC(N)[C@H](O)c1ccc(O)c(O)c1 (stereo not given in full),5.36 µM (active)
5,c1ccc2c(c1)[I+]c1ccccc1-2,inactive
6,NC(=O)c1cc(N2CC2)c([N+](=O)[O-])cc1[N+](=O)[O-],inactive
7,CC(N)Cc1c[nH]c2ccc(O)cc12 (stereo not given),inactive
8,C[N+]1(C)C2CCC1CC(OC(=O)c1c[nH]c3ccccc13)C2 (stereo not given),inactive
9,NCCc1c[nH]c2ccc(C(N)=O)cc12,inactive
10,c1ccc2cc(CC3=NCCN3)ccc2c1,inactive
11,CCCN(CCC)[C@@H]1CCc2cccc(O)c2C1,inactive
12,CCn1cnc2c(Nc3cccc(Cl)c3)nc(N[C@@H]3CCCC[C@@H]3N)nc21,inactive
13,CCCN(CCC)CCc1c[nH]c2ccc(C(N)=O)cc12,inactive
14,NC(N)=NOCC[C@H](N)C(=O)O,inactive
15,C=CCN(C1=NCCN1)c1c(Cl)cccc1Cl,inactive
16,CN1CCC(c2c[nH]c3ccc(O)cc23)CC1,inactive
17,CC(N)Cc1c[nH]c2ccc(OCc3cccs3)cc12 (stereo not given),inactive
18,COc1ccc(CNC(=O)/C=C/c2ccc3[nH]cc(CCN(C)C)c3c2)cc1,inactive
19,CCOC(=O)c1ncn2c1[C@@H]1CCCN1C(=O)c1cc(OC)ccc1-2,inactive
20,C=CCN1CCC23c4c5ccc(O)c4O[C@H]2C(=O)CC[C@@]3(O)C1C5 (stereo not given in full),inactive
